Screening data from PubChem BioAssay.
Sampled rows, rich in hits. Any-hit rate of the full collection: about 1.1%.
NR2F2 inh: NR2F2 (human) inhibition, primary screen; AID 686940; P24468; HEK293T NGFI-A luciferase reporter, luminescence; 0.7% of 370,000 active; inhibition, % at 8.6 µM;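 active means inhibition above a per-plate cutoff, mean inhibition of test wells between control levels plus 3 SD, cut at about 38% in these data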;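 further: cells cotransfected with COUP-TFII expression vector driving the NGFI-A reporter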
SRC3 inh: inhibits human SRC3 coactivator. 0.17% of 360,000 active. AID 588352. HEK293 GAL4-SRC3 luciferase reporter, luminescence. inhibition, % at 3.6 µM;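 active means inhibition above a per-campaign cutoff, the mean of all compounds plus 3 SD, cut at about 60% in these data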;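 further: higher means less SRC3-driven luciferase light from the GAL4 reporter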
LRH-1 inv ag: inverse agonists of human LRH-1 (NR5A2). AID 602396. inhibition, % at 3.6 µM. 0.13% of 360,000 active. HEK293T StAR-luciferase reporter, LRH-1 transfected, 24 h;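 active means inhibition above the mean inhibition of all tested compounds plus 3 SD, cut at about 73% in these data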
NCOA1 inh: inhibits human SRC1 coactivator; Q15788; HEK293 GAL4-SRC1 luciferase reporter, luminescence; inhibition, % at 3.6 µM; 0.12% of 360,000 active; AID 588354;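 active means inhibition above the campaign mean plus 3 SD, with each screening campaign given its own cutoff, cut at about 60% in these data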
NCOA2 inhibitor: inhibits human steroid receptor coactivator 2; Q15596; HEK293 GAL4-SRC2 luciferase reporter, luminescence; inhibition, % at 9 µM; 0.17% of 370,000 active; AID 651957;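 active means inhibition above the mean inhibition of all tested compounds plus 3 SD, set per campaign, cut at about 52% in these data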
GalR3 antagonist: antagonists of human GalR3; O60755; HEK293 GalR3-CNG cAMP membrane potential fluorescence; galR3 body fused to GalR1 C-terminus; inhibition, % at 3 µM; 0.44% of 360,000 active;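 active means inhibition above the screen-wide average plus 3 SD, cut at about 13% in these data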;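 further: forskolin and galanin both at EC90 stimulate the cells; cAMP rise reported by CNG channel membrane potential dye signal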
VP16 Luc counter: VP16 inhibition counter-screen for COUP-TFII; shares compounds with NR2F2 inh; HEK293 Gal4-VP16 luciferase reporter, luminescence; inhibition, % at 8.5 µM; 25% of 2,500 active; in the data active means inhibition above about 13%
NR2F2 inh conf: COUP-TFII (NR2F2) inhibition, confirmation assay; shares compounds with NR2F2 inh; HEK293 NGFI-A luciferase reporter, luminescence; inhibition, % at 8.5 µM; 45% of 2,500 active; AID 687008;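 active means mean inhibition over three repeats above a set limit taken from the earlier primary screen, cut at about 38% in these data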
Numbers stand for hits; 0 = inactive; - = no result shown.

SMILES	NR2F2 inh	SRC3 inh	LRH-1 inv ag	NCOA1 inh	NCOA2 inhibitor	GalR3 antagonist	VP16 Luc counter	NR2F2 inh conf
Oc1cccc2ccc(Nc3ccccn3)nc12	39	0	0	0	0	0	0	0
COc1ccc(N=Nc2ccc(O)c3ncccc23)cc1	0	0	0	0	0	0	-	-
Cc1ccc(C(CC(=O)O)NC(=O)CCNC(=O)c2ccco2)cc1 (stereo not drawn)	0	0	0	0	0	0	-	-
COc1ccc(CCNC(=O)c2ccc(Cl)c(S(=O)(=O)N3CCCC3)c2)cc1	40.8	0	0	0	0	0	0	0
CCOc1ccc(CN2CCN(C(=O)c3cccc4ccccc34)CC2)cc1	59	0	0	0	0	0	0	0
CC(C)Oc1ccc(C(=O)NC(=S)Nc2ccc(CN3CCOCC3)cc2)cc1	0	0	0	0	0	0	-	-
Cc1nn(-c2ccccc2)c(Cl)c1C(=O)OCC(=O)NCCc1ccc(S(N)(=O)=O)cc1	0	0	0	0	0	0	-	-
O=C(CCCN1C(=O)/C(=C/c2cccs2)SC1=S)NNC(=O)c1ccncc1	0	0	0	0	0	0	-	-
Cc1cccc(Oc2ccc(N)cc2)c1	0	0	0	0	0	0	-	-
CC(=O)N1CCN(c2ccc(NCc3cccc(C)c3)cc2)CC1	0	0	0	0	0	0	-	-
CCCNC1=C(N(C(C)=O)c2cccc(F)c2)C(=O)c2ccccc2C1=O	57	0	79	0	58	0	0	0
COc1ccc(C(=O)NC2CC3CCCC(C2)N3CC(C)C)cc1OC (stereo not drawn)	0	0	0	0	0	0	-	-
O=C(NC1CCCCC1)c1n[nH]c2c1CCCCC2	50	0	0	0	57	0	0	0
CC(C)(C)NC(=O)CSc1nc2ccc(NC(=O)CSc3nnnn3Cc3ccccc3)cc2s1	67	0	0	0	0	0	0	51
CCOc1cc(CNCc2ccncc2)cc(Br)c1OCc1ccc(F)cc1	39	0	0	0	0	0	0	0
O=C1/C(=C/c2ccncc2)CCC/C1=C\c1ccncc1	84	0	0	0	74	0	66	90
CCOC(=O)N1CCN(C(=O)C(NC(=O)c2ccc(C(C)(C)C)cc2)C(C)C)CC1 (stereo not drawn)	40	0	0	0	0	0	0	0
CCOC(=O)N1CCN(C(=O)CCN2C(=O)c3ccccc3S2(=O)=O)CC1	0	0	0	0	0	0	-	-
CCN(CC(=O)NCc1ccc(Cl)cc1)C(=O)c1cc(OC)cc(OC)c1	53	0	0	0	0	0	0	0
N#CCc1ccc(NS(=O)(=O)c2cccs2)cc1	0	0	0	0	0	0	-	-
O=C(Sc1cccc2cccnc12)c1ccc(F)cc1	42.8	-	-	-	0	0	46.7	43.7
CN(C)C(=O)c1cccc(-c2cnc3c(NC=O)cc(-c4cccc(C(F)(F)F)c4)cn23)c1	46	0	0	0	0	0	0	0
O=C(c1ccc(F)cc1)C1CCN(c2ncnc3sccc23)CC1	63	-	-	-	-	-	0	56
CCn1nc(C)cc1C(=O)NC1CCCc2c1cnn2-c1ccc(C)c(C)c1 (stereo not drawn)	54	0	0	0	0	0	0	40
COc1ccc(C=C(C(=O)c2ccccc2)C(=O)c2ccccc2)cc1	0	0	0	0	0	0	-	-
CCOC(=O)c1ccc(NC(=O)C2CCCN(S(=O)(=O)c3ccc(F)cc3)C2)cc1 (stereo not drawn)	64.5	0	0	0	0	0	0	0
CC(C)CNS(=O)(=O)c1ccc(CCC(=O)N2CCN(Cc3ccc4c(c3)OCO4)CC2)cc1	45	0	0	0	0	0	0	0
COc1ccc(-c2csc3ncn(Cc4ccccc4)c(=O)c23)cc1	0	0	0	0	0	0	-	-
CCOc1ccc(-c2nc(CSCC(=O)NC3CCN(Cc4ccccc4)CC3)c(C)o2)cc1	0	0	0	0	0	0	-	-
